Numbering of substitutions follows the chain as printed.
How the values were obtained:
Test in all cases: yeast three-hybrid, YBZ-1, SC-Leu-His + 0.5 mM 3-AT, 4 days
Conditions in all cases: tags: N-Gal4 AD-HA kept; label: inside an RPR1-promoter hybrid RNA with tandem MS2 sites; ssRNA
PUM1 PUF domain R8-VYK = PUM1 PUF domain R8-VYK (Homo sapiens, UniProt Q14671 828-1176, N1122V;Q1126K)
In short: (§1)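 Matching RNA elements and Pumilio-1 PUF domain libraries, randomized at the three base-contacting residues of every repeat, were co-expressed from a centromeric plasmid in strain YBZ-1 (LexA–MS2 coat fusion, HIS3 reporter). The repeat regions were PCR-amplified and Illumina-sequenced from cells grown four days on SC-Leu (input) or SC-Leu-His + 0.5 mM 3-AT (selection). The interaction score is the log change in variant frequency from input to selection. It is computed in log2, with a pseudocount of 1 for absent variants.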

PUM1 PUF domain R1-QVK = PUM1 PUF domain R1-QVK (Homo sapiens, UniProt Q14671 828-1176, S863Q;R864V;Q867K)
In short: as §1

PUM1 PUF domain R5-KAS = PUM1 PUF domain R5-KAS (Homo sapiens, UniProt Q14671 828-1176, C1007K;R1008A;Q1011S)
In short: as §1

PUM1 PUF domain R4-SNL = PUM1 PUF domain R4-SNL (Homo sapiens, UniProt Q14671 828-1176, N971S;H972N;Q975L)
In short: as §1

PUM1 PUF domain R3-ARA = PUM1 PUF domain R3-ARA (Homo sapiens, UniProt Q14671 828-1176, C935A;Q939A)
In short: as §1

PUM1 PUF domain R1-NWS = PUM1 PUF domain R1-NWS (Homo sapiens, UniProt Q14671 828-1176, S863N;R864W;Q867S)
In short: as §1

PUM1 PUF domain R6-CYV = target: T1, PUM1 PUF domain R6-CYV (Homo sapiens, UniProt Q14671 828-1176, N1043C;Q1047V)
T1 sequence: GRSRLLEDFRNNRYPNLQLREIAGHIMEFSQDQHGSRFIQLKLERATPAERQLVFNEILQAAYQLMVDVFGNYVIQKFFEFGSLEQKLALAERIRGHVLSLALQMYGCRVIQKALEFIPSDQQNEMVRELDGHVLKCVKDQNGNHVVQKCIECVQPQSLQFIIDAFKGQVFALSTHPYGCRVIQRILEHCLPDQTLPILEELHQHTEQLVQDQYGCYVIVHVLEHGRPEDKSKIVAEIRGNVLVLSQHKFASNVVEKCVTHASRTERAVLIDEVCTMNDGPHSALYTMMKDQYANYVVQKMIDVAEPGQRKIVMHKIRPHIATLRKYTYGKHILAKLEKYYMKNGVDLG
In short: as §1

PUM1 PUF domain R6-GHS = target: T2, PUM1 PUF domain R6-GHS (Homo sapiens, UniProt Q14671 828-1176, N1043G;Y1044H;Q1047S)
T2 sequence: T1 sequence with C216G, Y217H, V220S
In short: as §1

PUM1 PUF domain R3-VYF = PUM1 PUF domain R3-VYF (Homo sapiens, UniProt Q14671 828-1176, C935V;R936Y;Q939F)
In short: as §1

PUM1 PUF domain R4-EYM = PUM1 PUF domain R4-EYM (Homo sapiens, UniProt Q14671 828-1176, N971E;H972Y;Q975M)
In short: as §1

GGCUAGAACUAGUGGAUCCCCCGGCGCCCGGCGGCUCGAGCCCGGGUAAGCGUAAAUAGUCUGCAUGCCGCCGGGCGCCAUGCCUGCAGGUCGACUCUAGAAAACAUG
binding signal (PUM1 PUF domain R8-VYK): 4.78 log2 enrichment (interaction score)

GGCUAGAACUAGUGGAUCCCCCGGCGCCCGGCGGCUCGAGCCCGGGUAAGUGUAAAUCGUCUGCAUGCCGCCGGGCGCCAUGCCUGCAGGUCGACUCUAGAAAACAUG
binding signal (PUM1 PUF domain R1-QVK): 2.91 log2 enrichment (interaction score)

GGCUAGAACUAGUGGAUCCCCCGGCGCCCGGCGGCUCGAGCCCGGGUAAGUGUCAAUAGUCUGCAUGCCGCCGGGCGCCAUGCCUGCAGGUCGACUCUAGAAAACAUG
binding signal (PUM1 PUF domain R5-KAS): 3.47 log2 enrichment (interaction score)

GGCUAGAACUAGUGGAUCCCCCGGCGCCCGGCGGCUCGAGCCCGGGUAAGUGUAUAUAGUCUGCAUGCCGCCGGGCGCCAUGCCUGCAGGUCGACUCUAGAAAACAUG
binding signal (PUM1 PUF domain R4-SNL): 4.22 log2 enrichment (interaction score)

GGCUAGAACUAGUGGAUCCCCCGGCGCCCGGCGGCUCGAGCCCGGGUAAGUGUAAUUAGUCUGCAUGCCGCCGGGCGCCAUGCCUGCAGGUCGACUCUAGAAAACAUG
binding signal (PUM1 PUF domain R3-ARA): 0.92 log2 enrichment (interaction score)

GGCUAGAACUAGUGGAUCCCCCGGCGCCCGGCGGCUCGAGCCCGGGUAAGUGUAAAUUGUCUGCAUGCCGCCGGGCGCCAUGCCUGCAGGUCGACUCUAGAAAACAUG
binding signal (PUM1 PUF domain R1-NWS): 5.3 log2 enrichment (interaction score)
binding signal (PUM1 PUF domain R1-QVK): 0.46 log2 enrichment (interaction score)

GGCUAGAACUAGUGGAUCCCCCGGCGCCCGGCGGCUCGAGCCCGGGUAAGUGAAAAUAGUCUGCAUGCCGCCGGGCGCCAUGCCUGCAGGUCGACUCUAGAAAACAUG
binding signal (PUM1 PUF domain R6-CYV): 3.61 log2 enrichment (interaction score)
binding signal (PUM1 PUF domain R6-GHS): 2.5 log2 enrichment (interaction score)

GGCUAGAACUAGUGGAUCCCCCGGCGCCCGGCGGCUCGAGCCCGGGUAAGUGUUAAUAGUCUGCAUGCCGCCGGGCGCCAUGCCUGCAGGUCGACUCUAGAAAACAUG
binding signal (PUM1 PUF domain R5-KAS): 5.33 log2 enrichment (interaction score)

GGCUAGAACUAGUGGAUCCCCCGGCGCCCGGCGGCUCGAGCCCGGGUAAGUGUAAGUAGUCUGCAUGCCGCCGGGCGCCAUGCCUGCAGGUCGACUCUAGAAAACAUG
binding signal (PUM1 PUF domain R3-ARA): 1.03 log2 enrichment (interaction score)

GGCUAGAACUAGUGGAUCCCCCGGCGCCCGGCGGCUCGAGCCCGGGUAAGUGUAAAUAGUCUGCAUGCCGCCGGGCGCCAUGCCUGCAGGUCGACUCUAGAAAACAUG
binding signal (PUM1 PUF domain R6-CYV): 0.52 log2 enrichment (interaction score)
binding signal (PUM1 PUF domain R4-SNL): 2.52 log2 enrichment (interaction score)
binding signal (PUM1 PUF domain R3-VYF): 5.15 log2 enrichment (interaction score)
binding signal (PUM1 PUF domain R6-GHS): 0.45 log2 enrichment (interaction score)
binding signal (PUM1 PUF domain R3-ARA): 3.97 log2 enrichment (interaction score)

GGCUAGAACUAGUGGAUCCCCCGGCGCCCGGCGGCUCGAGCCCGGGUAAGUGUACAUAGUCUGCAUGCCGCCGGGCGCCAUGCCUGCAGGUCGACUCUAGAAAACAUG
binding signal (PUM1 PUF domain R4-SNL): 1.34 log2 enrichment (interaction score)
binding signal (PUM1 PUF domain R4-EYM): 2.59 log2 enrichment (interaction score)
